Out of some 340,000 compounds screened, about 1,300 (0.38%) were called active.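 The calls were made as follows: active = maximum activity change below -70%; inconclusive = maximum activity change between -70% and -50%; inactive = maximum activity change above -50%.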 This excerpt belongs to a sample that is enriched for actives.
% is scaled to controls: 0 for no effect and ±100 for the full control effect.

In the test the target is Voltage-gated inwardly rectifying potassium channel KCNH2 (Homo sapiens) (UniProt Q12809). Kind of test: qHTS for Inhibitors of KCHN2 3.1: Wildtype qHTS. Conditions: U2OS, BacMam KCNH2, thallium flux FluxOr; at 1.84 µM; hits give low values. From the text: Many antipsychotic drugs that inhibit the neurotransmitter dopamine also bind to hERG1 channel which might help explain their antipsychotic activity but also produces cardiac side effects. The discovery of the novel KCNH2 3.1 isoform offers a potential new target for the development of antipsychotic drugs without cardiac side effects. This proposal will use a high throughput thallium flux assay developed for KCNH2 to screen compounds that modulate the activity of KCNH2 3.1. The wild type KCNH2 channel will also be screened in parallel to help define the selective modulators of this KCNH2 3.1 potassium channel. The resulting compounds will be validated in electrophysiology experiments. The availability of animal models will allow future testing in vivo for effects on memory and other aspects of animal physiology linked with psychosis. NIH Chemical Genomics Center [NCGC] NIH Molecular Libraries Probe Centers Network [MLPCN] MLPCN Grant: MH096539 Assay Submitter (PI): James Barrow, Johns Hopkins University, Lieber Institute for Brain Development
Voltage-gated inwardly rectifying potassium channel KCNH2 (Homo sapiens), sequence (Q12809 whole entry, looked up, canonical isoform): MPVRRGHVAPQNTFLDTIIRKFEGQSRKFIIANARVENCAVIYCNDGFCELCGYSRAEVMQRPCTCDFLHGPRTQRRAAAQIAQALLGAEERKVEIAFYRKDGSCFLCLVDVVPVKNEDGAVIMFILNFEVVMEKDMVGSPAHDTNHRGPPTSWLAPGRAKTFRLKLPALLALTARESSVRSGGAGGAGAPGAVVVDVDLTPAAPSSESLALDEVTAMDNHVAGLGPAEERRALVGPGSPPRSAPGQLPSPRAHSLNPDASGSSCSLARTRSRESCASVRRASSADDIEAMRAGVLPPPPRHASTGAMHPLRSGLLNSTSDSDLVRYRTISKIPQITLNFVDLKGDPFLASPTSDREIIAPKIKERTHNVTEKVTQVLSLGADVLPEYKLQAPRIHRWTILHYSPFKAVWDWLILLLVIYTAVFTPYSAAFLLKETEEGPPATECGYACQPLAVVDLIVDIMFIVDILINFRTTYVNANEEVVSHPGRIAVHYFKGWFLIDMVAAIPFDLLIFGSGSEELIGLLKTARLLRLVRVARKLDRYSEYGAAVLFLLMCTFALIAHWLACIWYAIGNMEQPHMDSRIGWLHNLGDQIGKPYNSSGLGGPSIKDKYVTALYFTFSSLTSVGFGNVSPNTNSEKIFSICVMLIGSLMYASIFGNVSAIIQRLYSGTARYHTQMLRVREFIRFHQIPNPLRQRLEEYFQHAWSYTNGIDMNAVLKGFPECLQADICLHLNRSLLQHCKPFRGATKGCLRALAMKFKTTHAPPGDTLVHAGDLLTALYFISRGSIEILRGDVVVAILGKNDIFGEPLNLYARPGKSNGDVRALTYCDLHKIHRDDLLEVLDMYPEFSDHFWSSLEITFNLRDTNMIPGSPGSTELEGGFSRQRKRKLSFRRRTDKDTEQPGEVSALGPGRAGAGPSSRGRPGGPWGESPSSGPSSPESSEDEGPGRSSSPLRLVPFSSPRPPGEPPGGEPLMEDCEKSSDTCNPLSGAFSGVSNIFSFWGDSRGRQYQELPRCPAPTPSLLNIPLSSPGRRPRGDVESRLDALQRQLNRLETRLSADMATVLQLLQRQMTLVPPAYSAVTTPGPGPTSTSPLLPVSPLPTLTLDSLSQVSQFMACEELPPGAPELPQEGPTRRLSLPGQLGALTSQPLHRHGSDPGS
U2OS cells were resuspended in cell media containing 10% fetal calf serum (FCS) at a concentration of 2 million cells / mL. The solution was treated with the Wild-type virus at 2.03 x 10^8 / mL and allowed to incubate at room temperature in the dark. After 4 hours of incubation, DMEM + 10% fetal bovine serum (FBS) was added to the cell solution. Three microliter was then dispensed into a 1536 tissue culture treated black assay plates which were incubated overnight at 37 C. Two microliter of loading buffer (HBSS + HEPES + Red40 dye quencher + FluxOr dye) was added and the assay plates were incubated for 45 min at room temperature in the dark. […] A stimulation buffer was added to the plate and the second kinetic read (2 min) was obtained. The rate constant was calculated from the kinetic reads and normalized to the positive and negative DMSO controls.
In general terms: In qHTS, concentration-response curves come from the screen itself.
For the molecule `CCOC(=O)C1(CCc2ccccc2)CCN(Cc2ccco2)CC1`, the activity change is -42.5% (inactive).
For the molecule `CCOC(=O)C1(Cc2ccc(Cl)cc2)CCN(C(C)CCn2cccn2)CC1` (stereo not given), the activity change was -90.9% (active).
To `CC(=NCC1CCCO1)c1c(O)n(-c2ccccc2)c(=O)[nH]c1=O` (stereo not given) belongs -12.8% (inactive); to `CNC(=O)O/N=C(\N)Cc1csc2ccc(Cl)cc12`, -2.66% (inactive).
In the case of `CC1(C)Cc2c(C#N)c(N3CCNCC3)nc(-c3ccco3)c2CS1` it was -1.97% (inactive).
Take `NCCc1ccc(S(=O)(=O)F)cc1`: the activity change was -7.95% (inactive).
Regarding `NCC(O)c1ccc(O)cc1` (stereo not given), the activity change was 2.77% (inactive).
Turning to `CC(Cc1ccccc1)NCCC(c1ccccc1)c1ccccc1` (stereo not given), the activity change is -106% (active).
In the case of `O=C1NC(=O)C(CCOc2ccccc2)(CCc2ccccc2)C(=O)N1` it was -6.81% (inactive); in that of `O=Cc1cn(Cc2ccc(F)cc2Cl)c2ccccc12`, 0.945% (inactive).

(Values after PubChem BioAssay AID720551 (National Center for Advancing Translational Sciences (NCATS), 2013).)
